Source: PubChem BioAssay
Rows were chosen to be rich in hits. Some 3% of all compounds tested hit in one or more screens of this group.
MITF TRPM1 inh – inhibitors of MITF-dependent TRPM1 promoter reporter, primary screen, cell-based, SK-MEL-5, single point, luciferase | SK-MEL-5 TRPM1 promoter luciferase, 24 h | inhibition, % at 12.5 µM | actives 0.83% (n = 330,000);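 active = mean inhibition across replicates of 60% or more, whatever share of single replicates reaches that level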
EWS-Fli inh – EWS/Fli-driven NR0B1 reporter inhibitors, primary screen, A673 cells, NR0B1 luciferase, luminescence, MLPCN library; viability-normalised; inhibition, % at 12.6 µM; actives 0.67% (n = 350,000);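 active = mean inhibition of at least 50% after viability correction, with every replicate also passing that limit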;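 also: firefly luciferase signal divided by Alamar Blue viability fluorescence both relative to DMSO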
PAX8 inh HTS – inhibitors of PAX8-driven TPO luciferase reporter, primary screen, RMG-I cells, single concentration; inhibition, % at 12.6 µM; AID 652154, 2013; actives 1.2% (n = 360,000); SteadyGlo, 24 h;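 active = mean replicate inhibition at least 60% with every replicate also reaching 60%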;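 also: luciferase light reporting Pax8 driven TPO promoter activity; plate controls were median of neutral control wells for no effect and mitoxantrone controls for full effect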
Shn3 inh set2 – reduction of Shn3 3'UTR firefly luciferase signal, primary screen, Schnurri-3 inhibitor project, cell-based, Clone20 osteoblasts, set 2 | Clone20 osteoblast Shn3 3'UTR firefly luciferase, 24 h | inhibition, % at 12.5 µM | actives 0.52% (n = 360,000);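 active = mean inhibition of at least 75% with every replicate also reaching 75%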;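 also: 0% = median of neutral control wells and 100% = pilot-screen positive control compound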
Peg3 prom inh – Peg3 promoter-driven luciferase inhibitors, primary screen, cell-based, HeLa, luciferase luminescence; inhibition, % at 20 µM; HeLa PEG-Prom luciferase reporter, overnight; actives 1.7% (n = 360,000);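 active = inhibition of at least 50% at 20 µM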
ABHD5-PLIN5 inh – ABHD5-PLIN5 interaction inhibitors, primary screen, cell lysate, split luciferase complementation, luminescence; AID 602281, 2012; Split G. princeps luciferase complementation, 4 h; actives 0.78% (n = 360,000); inhibition, % at 4 µM;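 active = inhibition above the mean inhibition across every tested compound plus 3 SD, cut at about 22% in these data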;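 also: 0% = DMSO only wells and the 100% control is not disclosed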
Target sequence (Q00G26 whole entry, looked up): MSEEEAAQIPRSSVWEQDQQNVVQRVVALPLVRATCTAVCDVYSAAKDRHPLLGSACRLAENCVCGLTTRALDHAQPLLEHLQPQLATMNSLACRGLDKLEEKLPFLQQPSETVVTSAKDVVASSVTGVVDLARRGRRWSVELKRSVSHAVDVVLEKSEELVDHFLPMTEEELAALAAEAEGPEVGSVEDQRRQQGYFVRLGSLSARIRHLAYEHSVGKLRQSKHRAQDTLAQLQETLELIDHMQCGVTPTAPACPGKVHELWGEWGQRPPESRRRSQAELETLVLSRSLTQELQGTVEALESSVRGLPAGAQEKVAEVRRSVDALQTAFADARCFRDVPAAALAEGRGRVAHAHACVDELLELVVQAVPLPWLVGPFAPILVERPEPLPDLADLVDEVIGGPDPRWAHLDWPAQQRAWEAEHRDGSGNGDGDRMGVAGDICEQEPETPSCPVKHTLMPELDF
Target sequence (Q8WTS1 whole entry, looked up): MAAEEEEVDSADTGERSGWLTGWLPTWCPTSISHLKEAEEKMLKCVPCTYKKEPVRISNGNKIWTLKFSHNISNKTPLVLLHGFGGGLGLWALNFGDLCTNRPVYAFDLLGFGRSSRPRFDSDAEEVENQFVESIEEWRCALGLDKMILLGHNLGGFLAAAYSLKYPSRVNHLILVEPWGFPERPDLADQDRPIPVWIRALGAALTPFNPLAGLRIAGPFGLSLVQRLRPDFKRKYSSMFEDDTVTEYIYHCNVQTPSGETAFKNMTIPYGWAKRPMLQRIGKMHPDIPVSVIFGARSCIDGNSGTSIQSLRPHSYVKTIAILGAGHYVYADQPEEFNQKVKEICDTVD
The depositor's hits bear a star; ? = inconclusive; · = no result given.

SMILES	MITF TRPM1 inh	EWS-Fli inh	PAX8 inh HTS	Shn3 inh set2	Peg3 prom inh	ABHD5-PLIN5 inh
O=C(Cn1c(=O)n(Cc2ccco2)c(=O)c2c3c(sc21)CCCCC3)c1ccccc1	-15	3	·	-58	-37	51*
CC(C)(C)NC(=O)/C(=C/c1ccco1)c1ccccc1	11	·	·	10	13	9
CCNC(=O)[C@H]1[C@H](CO)[C@H]2Cn3c(ccc(-c4cccc(F)c4)c3=O)[C@H]2N1Cc1nccs1	·	-7	3	·	·	·
CC1=C([N+](=O)[O-])C(c2cccc(Br)c2)C2=C(N1)c1ccccc1C2=O (stereo not drawn)	61*	·	85*	13	38	-9
C/C=C/c1ccc([C@H]2[C@@H](CO)N(CC3CCCC3)C23CN(C(=O)COC)C3)cc1	·	-2	·	·	·	·
CS(=O)(=O)Nc1ccc2c(c1)[C@H]1C[C@@H](CC(=O)NCc3cccc(F)c3)O[C@@H](CO)[C@H]1O2	·	2	1	·	·	·
CCc1nc(N)nc(N)c1-c1ccc(N(C)Cc2ccccc2)c([N+](=O)[O-])c1	39	56*	38	83	34	9
CC(=O)N(C)C[C@@H]1Oc2ncc(-c3ccc(C)cc3)cc2C(=O)N([C@@H](C)CO)C[C@@H]1C	·	-3	·	·	·	·
O=C(C[C@H]1C[C@@H]2c3cc(NC(=O)c4ccc5c(c4)OCO5)ccc3O[C@@H]2[C@@H](CO)O1)NCc1ccccn1	·	5	0	·	·	·
COc1cccc(S(=O)(=O)N(C)C[C@@H]2OCc3cnnn3CCCC(=O)N([C@H](C)CO)C[C@H]2C)c1	·	4	6	8	-4	6
CCc1nc2ccc(C(=O)NCCCn3ccnc3)cn2c1N(C)CCCc1ccccc1	·	-14	19	-2	11	4
O=C(OCCN1C(=O)c2cccc3c(N4CCOCC4)ccc(c23)C1=O)c1ccccc1Cl	41	·	9	86*	35	-3
COc1cc(CNCc2ccc(OC)c(OC)c2OC)cc(OC)c1	1	·	·	34	71*	7
C/C=C/c1cnc2c(c1)C(=O)N([C@H](C)CO)C[C@H](C)[C@@H](CN(C)C(=O)C1CCC1)O2	·	-11	·	·	·	·
COc1ccc(-c2ccc3c(c2)O[C@H](CN(C)C)[C@H](C)CN([C@H](C)CO)S3(=O)=O)cc1	·	-7	·	·	·	·
O=S(=O)(O)c1cc(O)c2c(O)c(N=Nc3cc(Cl)ccc3O)c(S(=O)(=O)O)cc2c1	51	·	·	15	42	24*
Cc1ccccc1/C=N/NC(=O)Cn1nnc(N)n1	11	-5	65*	-1	3	2
CCCCCCN1C[C@H](n2cc(-c3ccc(F)cc3)nn2)[C@@H](O)C[C@@H]1c1ccc(Cl)cc1	·	41	6	95*	98*	1
Cc1ccccc1C(=O)N/N=C/c1cccc2ccccc12	-34	-82	-56	-41	-192	0
COc1ccc(C(C)NCCC(c2ccc(OC(C)C)cc2)c2ccccc2OC)cc1 (stereo not drawn)	92*	?	51	69	104*	-9
C[C@@H]1CN([C@H](C)CO)C(=O)Cc2cc(N(C)C)ccc2O[C@@H]1CN(C)Cc1ccc(C(=O)Nc2ccccc2N)cc1	·	8	62*	·	·	·
C/C=C/c1ccc2c(c1)O[C@@H](CN(C)C)[C@H](C)CN([C@@H](C)CO)S2(=O)=O	·	5	·	·	·	·
CCOC(=O)CNC(=O)C1(NC(=O)CNC(=O)OCc2ccccc2)CCCC1	0	0	-15	91*	-12	-5
COc1ccc(S(=O)(=O)Nc2ccc3c(c2)C(=O)N([C@@H](C)CO)C[C@@H](C)[C@@H](CN(C)Cc2ccc(C(F)(F)F)cc2)OCCCC[C@@H](C)O3)cc1	·	20	105*	·	·	·
